Screens (PubChem BioAssay)
Pf apPOL inh: Pf-apPOL DNA polymerase inhibition; Recombinant Pf-apPOL, molecular beacon fluorescence, 1.5 h; inhibition, % at 10 µM; 210,000 compounds, 0.25% hits; AID 1794808
mHTT-CaM PPI inh: mHTT-calmodulin interaction abrogation; inhibition, % at 15 µM; 190,000 compounds, 3.6% hits; P42858; AlphaScreen His-mHTT/GST-CaM binding, luminescence
Numbers stand for hits; n = inactive; x = not tested or not shown. Only some compounds are listed: those with a hit (about 3.6% of all), similar ones and a draw of the others. Rule as the data show it: active = inhibition above about 50%; inactive = the rest.

SMILES	Pf apPOL inh	mHTT-CaM PPI inh
Cn1nc(COCc2ccccc2)c2c1CCN(C(=O)Cc1cccc(F)c1)C2	n	55.5
Cc1ccc(NC(=O)c2cc(S(=O)(=O)NC3CCCCC3)ccc2F)cc1Cl	n	n
COCCN=C1Nc2ccccc2NC12CCCN(S(=O)(=O)c1cccs1)C2 (configuration not stated)	n	n
CC1=NOC(=O)/C1=C\c1ccc(N(C)C)c(Br)c1	n	n
O=C(Nc1ccc([N+](=O)[O-])cc1Br)c1ccco1	n	n
Cc1c(N=Cc2cc([N+](=O)[O-])c(Cl)cc2Cl)c(=O)n(-c2ccccc2)n1C	n	n
O=C1NC(=Nc2cccc(Cl)c2Cl)S/C1=C\c1ccco1	n	100
NC1=NC(=Nc2ccccc2)c2ccccc21	n	n
O=C(c1ccccc1F)N1CCOC(CN2CCOCC2)C1 (configuration not stated)	n	n
CN(C)c1ccc(Cc2ccc(N(C)C)cc2)cc1	n	x
CC1CCN(C(=O)CSc2cn(Cc3ccccc3Cl)c3ccccc23)CC1	n	58
COc1ccc(/C(N)=C/C(=O)C(C)(C)C)cc1	n	n
CCC(=O)Nc1c2c(nn1-c1ccccc1C)CSC2	n	n
COC(=O)C1CN(Cc2ccc(F)cc2)CCS(=O)(=O)N1Cc1ccc(F)cc1 (configuration not stated)	n	n
CCc1cc(C(=O)COc2ccc(F)cc2)c(O)cc1O	n	n
CCNc1nc(-c2ccccc2)cs1	n	x
COc1cc(/C=C/c2nc3ccccc3c(=O)n2-c2ccccc2[N+](=O)[O-])ccc1O	n	50
O=C1NC2(CCN(Cc3ccc(Cl)cc3)CC2)N=C1c1ccccc1	n	55
O=C1C(Nc2cccc(O)c2)=C(N2CCCCC2)C(=O)c2ccccc21	n	n
C=CCNC(=O)c1oc2ccc(S(=O)(=O)N3CC(C)CC(C)C3)cc2c1C (configuration not stated)	n	77
Cn1cc2c3c(cccc31)CN(C(=O)c1ccccc1F)CC2	n	n
Cc1cc(O)cc(C)c1NS(=O)(=O)c1ccc([N+](=O)[O-])cc1	n	n
O=C1C(=O)N(Cc2ccc(Br)cc2)c2ccccc21	n	70.0
O=C(NC1C2CC3CC(C2)CC1C3)c1cccc([N+](=O)[O-])c1 (configuration not stated)	n	n
Cc1ccc(-c2cc(Cc3ccc(-c4ccc(OC(F)(F)F)cc4)o3)c(=O)[nH]n2)cc1	n	x
SMILES	Pf apPOL inh	mHTT-CaM PPI inh
O=C1C2CC=CCC2C(=O)N1Nc1ccccc1 (configuration not stated)	n	n
Cc1oc2ccccc2c2nn(C)c(=O)c1-2	n	x
CC1=CC(=O)C=C(C)C1=NS(=O)(=O)c1ccccc1	n	n
O=[N+]([O-])c1ccc(C2Nc3ccc(F)cc3C3C=CCC32)cc1 (configuration not stated)	n	91.1
Cc1cc(C)n(-c2nc3c(c(=O)[nH]c(=O)n3C)n2CC(O)COc2ccccc2Cl)n1 (configuration not stated)	n	100
CCOC(=O)c1cnc2nc(C)ccc2c1Nc1ccc(Cl)cc1	n	66
CCCn1c(C2CCN(C(=O)Cc3cccs3)C2)nc2cccnc21 (configuration not stated)	n	n
Oc1ccc(Cl)cc1C1CC(c2ccc(Cl)cc2)=NC2(CCNCC2)N1 (configuration not stated)	n	66
CCN1c2cc(C)ccc2-n2cccc2C12CCN(C(=O)c1ccc(OC)cc1)CC2	n	94
Cn1nc(C(=O)NCc2ccc(F)cc2)c2c1CCN(C(=O)c1ccco1)C2	n	n
COc1cccc(NC(=O)c2ccc(NC(C)=O)cc2)c1	n	n
COc1ccccc1CCC(=O)N1CCC(c2nc3ccncc3n2C)C1 (configuration not stated)	n	n
O=C(O)C1CCCCC1C(=O)NCCc1csc(-c2cccnc2)n1 (configuration not stated)	n	n
O=C(NCc1ccco1)Nc1sccc1-n1cccc1	n	x
c1ccc(-c2n[nH]c(C3CCCN3Cc3ccco3)n2)cc1 (configuration not stated)	n	n
CCCc1nc2c(c(=O)n1CC(=O)Nc1ccccc1)CCN(Cc1ccccc1)C2	n	n
COc1ccc(CNC(=O)Cn2nc3c(c2NC(=O)Cc2cccs2)CSC3)cc1	n	66.3
COc1ccc(-n2nc3c(c2NC(=O)c2ccccc2)CSC3)cc1	n	n
Cc1cccc(NC(=O)Cc2nc(-c3ccccn3)n[nH]2)c1	n	99.4
O=C(NCc1ccc(Cl)cc1)c1ccc(N2CCNC(c3ccccc3)C2)nc1 (configuration not stated)	n	n
CCOc1ccc(S(=O)(=O)N=C2C=C(Nc3ccc(OC)cc3)C(=O)c3ccccc32)cc1	n	89
CCCCNc1nc(SCC(=O)Nc2cc(C)[nH]n2)nc2ccccc12	n	n
Nc1nc2n(n1)C(c1ccccc1)CC(c1ccccc1Cl)N2 (configuration not stated)	n	n
Cc1cccnc1Nc1nc(-c2ccc(O)c(O)c2)cs1	n	62.0
CCNc1nc(NCC)nc(OCCNS(=O)(=O)c2cc(C)ccc2C)n1	89	n
SMILES	Pf apPOL inh	mHTT-CaM PPI inh
CC(C)CC1C(=O)N(Cc2cn(CCC3OCCCO3)nn2)CCS(=O)(=O)N1Cc1ccc(-c2ccncc2)cc1 (configuration not stated)	n	n
COc1cccc(C2CC(c3cccc(C)c3)=NN2C(=O)CN2CCCCC2)c1 (configuration not stated)	n	55
CCOc1ccccc1NC(=O)c1c(NCc2cccn2C)sc2c1CCC2	n	n
O=C1CCC(C(=O)N(Cc2ccco2)C2(C(=O)NC3CCCCC3)CCCCC2)N1 (configuration not stated)	n	n
OC(COCC12CC3CC(CC(C3)C1)C2)CN1CCCC1 (configuration not stated)	n	n
CSc1cc(-c2cccs2)[nH]c(=O)c1C#N	n	x
CCCC(=O)Nc1ccccc1NC(=O)Cc1ccccc1[N+](=O)[O-]	n	n
O=C(Nc1ccc2cn[nH]c2c1)c1ccc([N+](=O)[O-])o1	n	n
COc1ccc(C2CC(c3cccc(C)c3)n3nc(N)nc3N2)cc1 (configuration not stated)	n	n
O=c1c(-[n+]2ccccc2)cc2[nH]c3ccccc3c2n1-c1ccccc1	n	n
O=C1CNC(=S)N1CCc1c[nH]c2ccccc12	n	x
Cc1ccc(C(=O)N2CCCC(COc3ccc(C(=O)NC(C)C)cc3)C2)cc1 (configuration not stated)	n	n
O=C(Cc1nc(-c2ccccc2)n[nH]1)Nc1ccccc1	n	n
CCCC(=O)N1CCS(=O)CC1	n	n
O=C1C(=Cc2ccc3c(c2)OCO3)C(=O)c2ccccc21	n	n
COc1ccc(NC(=O)N2CCC3(CC2)Nc2cc(F)ccc2-n2cccc23)cc1OC	n	61
COC(=O)C(C)NC(=O)N1CCC2(CC1)Nc1ccccc1-n1cccc12 (configuration not stated)	n	55
COc1cccc(CN2CCc3c(cc(C(=O)NCc4ccccc4OC)n3C)C2)c1	n	n
Brc1cccc(CNc2cc3c(cc2Br)OCCO3)c1	n	78
COCCN=C1Nc2ccccc2NC12CCCN(C(=O)c1n[nH]c3ccccc13)C2 (configuration not stated)	n	76
COc1ccccc1Oc1ccc2c(c1)C(=O)N(CC(=O)O)C2=O	n	n
O=C1C(Nc2cc(F)cc(F)c2)=C(N2CCOCC2)C(=O)c2ccccc21	n	n
